Compounds with a hit are over-represented: about 3.4% of the library has one in this group of screens.
TEAD-YAP inh – TEAD-YAP interaction inhibition; HEK-TIYL cells, TEAD-Gal4/YAP UAS-luciferase luminescence; inhibition, % at 9.12 µM; 1.4% of 640,000 active; AID 1259422; in the data active means inhibition above about 32%;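 further: 0% = median of test compound wells and 100% = reference inhibitor wells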
FBW7 act – activators of human E3 ligase FBW7; Q969H0; AlphaScreen FBW7–phospho-cyclin E peptide binding, activator screen; normalized activity (activation), % at 26.1 µM; 0.13% of 650,000 active; AID 1259310; in the data active means normalized activity above about 1.9%;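 further: purified mutant Fbw7 with reduced substrate affinity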
GPR151 ag – activates the human receptor GPR151; Q8TDV0; PathHunter beta-arrestin GPR151 cells, luminescence; activation, % at 11.2 µM; 1% of 650,000 active; AID 1508602; in the data active means activation above about 4.9%;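 further: 0% = median of compound wells and 100% = cells with positive control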
MITF primary – inhibitors of human MITF | O75030 | AlphaScreen MITF homodimerization, bead proximity signal | inhibition, % at 2.6 µM | 0.91% of 650,000 active | AID 1259374; in the data active means inhibition above about 50%;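 further: 0% = vehicle wells with protein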
Target sequence (O75030 whole entry, looked up): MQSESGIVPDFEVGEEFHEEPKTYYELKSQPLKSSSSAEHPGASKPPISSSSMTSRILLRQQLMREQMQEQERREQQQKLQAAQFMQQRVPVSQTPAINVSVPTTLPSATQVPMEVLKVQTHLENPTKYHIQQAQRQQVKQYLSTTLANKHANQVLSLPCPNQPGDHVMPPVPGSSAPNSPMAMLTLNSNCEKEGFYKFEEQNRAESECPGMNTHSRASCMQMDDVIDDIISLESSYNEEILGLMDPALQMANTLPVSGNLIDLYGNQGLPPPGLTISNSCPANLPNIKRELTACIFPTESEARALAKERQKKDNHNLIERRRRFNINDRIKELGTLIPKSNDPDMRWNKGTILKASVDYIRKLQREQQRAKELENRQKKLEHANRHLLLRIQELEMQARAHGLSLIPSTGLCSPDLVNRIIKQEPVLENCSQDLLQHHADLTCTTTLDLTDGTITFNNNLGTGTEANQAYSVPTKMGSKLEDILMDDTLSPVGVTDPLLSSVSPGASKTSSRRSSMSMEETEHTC
GPR151 conf act – human GPR151 activation, confirmation screen; GPR151 PathHunter beta-arrestin cells, luminescence, 90 min; % of EA-reagent control over plate median; AID 1508609; activation, % at 11.2 µM; shares compounds with GPR151 ag; 6,700 tested, under 10 active;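 active means mean percent activation across replicates above the confirmation screen cutoff of 4.91%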
GPR119 counter – counter-screen for GPR151 activators: effect on human GPR119; shares compounds with GPR151 ag; GPR119 PathHunter beta-arrestin cells, luminescence, 90 min; 0 = compound-well median, 100 = enzyme-acceptor control; 0.3% of 6,700 active; activation, % at 11.2 µM;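 active means mean percent activation in the counterscreen above 29.09%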;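 further: counterscreen on off-target GPR119 to flag nonselective hits from the GPR151 activator screen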
Starred values were filed as active, the others as inactive; · = no result shown; ! = not confirmed by another sample.

SMILES | TEAD-YAP inh | FBW7 act | GPR151 ag | MITF primary | GPR151 conf act | GPR119 counter
CCOc1ccc(NCC(=O)N/N=C/c2cc(OC)ccc2O)cc1 | 12.9 | 0.0 | 2.4 | 1.6 | · | ·
COc1ccccc1/C=C/CN1CCN(Cc2cccs2)C(CCO)C1 (centres undefined) | 2.7 | 0.2 | 6.9* | 8.4 | -1.0 | -9.8
CCCCNc1nc2ccccc2c2nc(-c3ccncc3)nn12 | -3.6 | 0.4 | -0.4 | -4.7 | · | ·
COc1ccccc1OCCOCCOc1ccc(F)cc1 | -1.5 | -0.1 | 0.8 | -12.8 | · | ·
N=C1c2ccccc2CN1NC(=O)Cn1ccc(C(F)(F)F)n1 | 7.3 | 0.1 | -1.1 | -0.2 | · | ·
c1ccc(N2CCN(Cc3nnnn3Cc3cccs3)CC2)cc1 | -2.4 | 0.1 | 0.7 | -0.8 | · | ·
CCN(CC)c1nc(Nc2ccccc2)nc(Nc2nc3ccccc3n2C)n1 | -2.5 | 0.5 | -0.6 | 4.5 | · | ·
OC(COc1ccc2ccccc2c1Cl)Cn1ccnc1 (centres undefined) | -5.0 | 0.2 | 5.0* | 0.8 | -0.4 | 6.0
CC(=O)c1cccc(NC(=O)CCC(=O)Nc2cccc(C(C)=O)c2)c1 | 8.6 | 0.1 | -1.0 | 9.9 | · | ·
NC(=O)c1ccc(-c2nc(NCc3nc4ccccc4[nH]3)c3ncn(Cc4ccc(C(F)(F)F)cc4)c3n2)cc1 | 0.9 | 0.2 | -1.5 | 11.5 | · | ·
O=c1[nH]c(=O)c2sc3nc(-c4ccncc4)cc(C(F)(F)F)c3c2[nH]1 | 2.3 | 0.2 | 6.3* | 2.3 | 0.7 | 2.1
C/C(CCc1ccccc1)=N/Nc1ccc([N+](=O)[O-])cc1 | 1.2 | -0.2 | 8.0* | 8.4 | -0.1 | -5.1
Cn1c(NC(=O)c2ccco2)c(-c2cccs2)c(=O)c2ccccc21 | 5.9 | -0.1 | 6.6* | 7.2 | 0.1 | -3.1
Cc1ccc(NC(=O)c2ccccc2NC(=O)c2ccc(S(=O)(=O)N3CCc4ccccc43)cc2)c(C(=O)c2ccccc2)c1 | 1.0 | -0.1 | 8.7* | -3.6 | 0.3 | 11.5
COc1cccc(C2(CC(=O)N3CCN(C)C(C)C3)CC(=O)N(CCN(C)C)C2=O)c1 (centres undefined) | 5.2 | 0.3 | 0.5 | 5.9 | · | ·
CC(Oc1c(Cl)cccc1Cl)C1=NCCN1 (centres undefined) | 7.2 | 0.6 | 4.9*! | -1.1 | -0.4 | 2.4
C=CCc1cccc(/C=C/C(=O)c2c(O)cc(C)oc2=O)c1O | -4.6 | -0.1 | 5.9* | -5.8 | -0.5 | 8.5
COC(=O)c1cccc2c1NC(c1ccc(OC)c([N+](=O)[O-])c1)C1CC=CC21 (centres undefined) | -1.9 | -0.2 | 2.1 | 2.1 | · | ·
CN1CCN(CCCNc2nc(=S)[nH]c3ccccc23)CC1 | -4.8 | -0.1 | -0.1 | -8.5 | · | ·
COc1ccc(NC(=O)COc2ccc(C3C(C#N)=C(N)Oc4n[nH]c(C)c43)cc2)cc1 (centres undefined) | -6.6 | 0.0 | 10.0* | 9.5 | 0.9 | -7.7
O=C(NCc1ccccc1Br)c1ccco1 | -2.5 | -0.1 | 6.1* | 7.5 | -1.1 | -9.9
CN(C)c1cccc(Nc2nc(Nc3ccccc3)c3ncn(-c4ccsc4)c3n2)c1 | -66.8 | 0.2 | 5.6* | 9.1 | -0.5 | -8.4
CC(=O)C1=C(O)C(=O)N(c2ccc(Br)cc2)C1c1ccccc1F (centres undefined) | 15.3 | -0.1 | -0.3 | -3.7 | · | ·
CC1CCN(C(=O)Cn2nc(SCc3ccccn3)nc2N)CC1 | 5.0 | 0.1 | 16.6* | 25.8 | 0.3 | 2.4
Clc1ccc(CNC2CCN(Cc3ccccc3)CC2)cc1 | 6.7 | -0.1 | 0.9 | -11.5 | · | ·
SMILES | TEAD-YAP inh | FBW7 act | GPR151 ag | MITF primary | GPR151 conf act | GPR119 counter
O=C1NN(c2ccc(F)cc2)C(=O)/C1=C\c1cccc(Cl)c1Cl | -4.3 | 0.3 | 5.4* | -12.9 | 1.6 | 3.1
CN(C)c1ccc(/C=C/c2cc(C(C)(C)C)nc(C(C)(C)C)c2)cc1 | 3.5 | -0.2 | 0.0 | -10.6 | · | ·
Cc1ccc(N2CC(C(=O)N3CCCCCC3)CC2=O)cc1 (centres undefined) | -10.0 | 0.0 | 4.9* | -0.8 | 0.1 | -7.8
CCOCC(=O)Nc1ccc(-c2cn3nc(OC)ccc3n2)cc1 | 3.7 | 0.4 | -2.6 | 9.0 | · | ·
O=C(Nn1c(=S)[nH]c2ccccc2c1=O)c1ccccc1 | -15.4 | -0.1 | -0.1 | -10.6 | · | ·
O=[N+]([O-])c1ccc(CSc2nnc(-c3ccoc3)o2)cc1 | 6.5 | 0.1 | 2.1 | -1.8 | · | ·
COc1cc(/C=C2/C(=O)NC(=O)N(Cc3ccc(F)cc3)C2=O)cc([N+](=O)[O-])c1O | -7.2 | -0.5 | 0.1 | -8.7 | · | ·
O=C(Nc1ccc(F)c(Cl)c1)/C(=C/c1ccccc1)NC(=O)c1ccccc1 | -2.1 | -0.1 | 0.0 | -5.7 | · | ·
CC(C)(C)c1csc(NC(=O)c2cc([N+](=O)[O-])ccc2Cl)n1 | 5.9 | 1.3 | 7.1* | 14.9 | -0.8 | -0.3
O=C(Nc1ccc(Cl)cc1)c1ccc(CSc2ccc(Cl)cc2)cc1 | -4.9 | 0.0 | 1.3 | -14.2 | · | ·

Compound activity as filed in PubChem.
